Bioassay records from PubChem BioAssay.
PAFAH1B3 FP inh: inhibitors of human PAFAH1B3 | Q15102 | recombinant PAFAH1B3, FP-rhodamine probe, fluorescence polarization | inhibition, % at 3.39 µM | 0.28% of 340,000 active;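 active means inhibition above the screen-wide average of all tested compounds plus 3 SD, cut at about 25% in these data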;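 further: 0% = enzyme with DMSO only and 100% = wells lacking PAFAH1B3 protein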
PME-1 primary: PME-1 (human) inhibition; inhibition, % at 5.9 µM; Q9Y570; 0.53% of 320,000 active; recombinant PME-1, FP-Rh probe fluorescence polarization; AID 2130;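 active means inhibition above the campaign mean of all compounds plus 3 SD, cut at about 26% in these data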;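 further: competitive labeling of PME-1 active site by serine hydrolase directed probe; 0% = PME-1 with DMSO and 100% = wells lacking PME-1 enzyme; inhibitors block probe labeling so polarization falls and inhibition rises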
Target sequence (Q9Y570 whole entry, looked up): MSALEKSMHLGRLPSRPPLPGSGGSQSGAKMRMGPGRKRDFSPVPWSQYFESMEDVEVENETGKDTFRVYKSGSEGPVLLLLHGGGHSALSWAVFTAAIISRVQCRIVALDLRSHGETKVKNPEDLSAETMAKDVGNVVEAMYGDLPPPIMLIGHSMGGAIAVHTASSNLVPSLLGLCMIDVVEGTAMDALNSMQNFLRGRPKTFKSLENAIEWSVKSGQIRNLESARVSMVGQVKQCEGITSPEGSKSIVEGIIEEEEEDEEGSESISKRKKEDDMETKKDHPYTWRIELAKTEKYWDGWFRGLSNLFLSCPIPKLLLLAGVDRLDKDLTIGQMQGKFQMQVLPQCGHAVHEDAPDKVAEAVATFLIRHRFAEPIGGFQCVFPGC
PAFAH1B2 FP inh: inhibitors of human PAFAH1B2. recombinant PAFAH1B2, FP-rhodamine activity probe, fluorescence polarization. inhibition, % at 3.39 µM. AID 492953. 1.2% of 340,000 active;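 active means inhibition above the mean of all tested compounds plus 3 SD, cut at about 24% in these data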;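 further: 0% = enzyme with DMSO and 100% = wells lacking PAFAH1B2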
Target sequence (P68402 whole entry, looked up): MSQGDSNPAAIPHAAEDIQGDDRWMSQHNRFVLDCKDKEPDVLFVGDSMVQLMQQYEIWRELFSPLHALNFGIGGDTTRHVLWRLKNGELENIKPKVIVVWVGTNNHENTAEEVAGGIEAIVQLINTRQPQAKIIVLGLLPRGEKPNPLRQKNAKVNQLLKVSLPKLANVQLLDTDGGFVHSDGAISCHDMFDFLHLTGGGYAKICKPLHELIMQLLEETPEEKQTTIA
PAFAH2 inh: inhibitors of human PAFAH2; Q99487; recombinant PAFAH2, FP-rhodamine activity probe, fluorescence polarization; inhibition, % at 3.39 µM; 0.99% of 340,000 active; AID 492956;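 active means inhibition above the mean over all tested compounds plus 3 SD, cut at about 30% in these data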;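 further: inhibitors block probe labeling of enzyme so polarization drops; 0% = enzyme with DMSO and 100% = wells lacking PAFAH2 protein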
pPAFAH FP inh: inhibitors of human plasma PAF acetylhydrolase (pPAFAH); recombinant pPAFAH, FP-rhodamine probe fluorescence polarization; AID 463082; 1.5% of 330,000 active; inhibition, % at 3.39 µM;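 active means inhibition above the mean inhibition across the screen plus 3 SD, cut at about 25% in these data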;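 further: inhibitors block binding of the rhodamine activity-based probe so polarization drops; 0% = enzyme with DMSO and 100% = wells lacking pPAFAH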
Fam108B inh: blocks mouse Fam108B hydrolase in RBBP9 counter-screen | 0.33% of 300,000 active | AID 1947 | inhibition, % at 9.51 µM | recombinant Fam108B, FP-Rh probe fluorescence polarization;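 active means inhibition above the screen mean inhibition plus 3 SD, computed separately per campaign, cut at about 18% in these data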;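 further: inhibitors lower polarization as less probe binds the enzyme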
Fam108b inh conf: confirmation of mouse Fam108b serine hydrolase inhibitors; shares compounds with Fam108B inh; 44% of 930 active; inhibition, % at 9.51 µM; recombinant Fam108b, FP-Rh probe fluorescence polarization; AID 1978;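 active means inhibition above a limit from the primary screen, the mean over all compounds plus 3 SD, cut at about 19% in these data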;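 further: 0% = median of active Fam108b wells and 100% = catalytically dead S170A mutant; inhibitors free the probe so polarization falls as inhibition rises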
Fam108b inh: inhibits mouse Fam108b in gel-based ABPP; AID 588649; 44% of 260 active; shares compounds with Fam108B inh; recombinant Fam108b, fluorophosphonate probe; inhibition, % at 20 µM; in the data active means inhibition above about 40%
* marks the source's active call; other numbers are inactive results; / = not tested or not shown. Most compounds without a hit are left out; they make up all but 2.9% or so of the library.

SMILES	PAFAH1B3 FP inh	PME-1 primary	PAFAH1B2 FP inh	PAFAH2 inh	pPAFAH FP inh	Fam108B inh	others
S=c1[nH]nc(-c2ccco2)n1/N=C/c1cccc(Cl)c1Cl	12.1	19.4	8.1	27.3	19.8	14.7
O=c1c(-c2nnc(SCc3ccc(Cl)cc3)o2)cccn1Cc1ccccc1	-4.8	9.8	18.6	0.4	3.3	-4.0
COc1ccccc1C(=O)OCCCN=C1NS(=O)(=O)c2ccccc21	0.3	0.7	5.0	1.6	0.6	-0.4
CCOc1ccc2[nH]c(C(=O)N/N=C/c3ccccc3OC)cc2c1	5.5	-1.1	3.5	-7.7	-0.9	21.4*	Fam108b inh conf=-13.5
Cc1ccc(NC(=O)/C(C#N)=C(\N)C(Cl)(Cl)Cl)nc1	42.6*	-0.3	44.9*	41.0*	5.5	20.6*	Fam108b inh conf=23.0*
CSc1nnc(-c2ccco2)c(-c2ccco2)n1	7.0	-7.1	8.1	21.3	30.7*	10.5
N/C(Cc1ccc([N+](=O)[O-])cc1)=N\OC(=O)c1ccc(Br)cc1	6.3	2.3	2.5	40.5*	29.7*	3.5
N#C/C(N=Nc1ccccc1O)=N\Nc1ccccc1O	49.7*	31.9*	36.2*	41.2*	20.0	38.8*	Fam108b inh conf=39.9*;Fam108b inh=0.0
CCN(CC)c1ccc(NC(=O)c2cc3c(OC)cccc3[nH]2)cc1	13.5	19.6	4.1	8.0	14.1	20.6*	Fam108b inh conf=3.1
C[C@H](CO)N1C[C@H](C)[C@@H](CN(C)C(=O)Nc2ccc(C(F)(F)F)cc2)Oc2c(NS(=O)(=O)c3cccs3)cccc2C1=O	1.7	/	25.1*	2.3	11.9	/
CCOC(=O)c1c(SC)nc(SC)c2c1CCC2	6.7	-5.2	-0.9	-6.4	-2.6	1.9
COC(=O)c1ccccc1NC(=O)COC(C)=O	5.6	-1.5	5.8	2.1	0.7	1.9
Cc1cccc(C(=O)NNC(=O)C23CC4CC(CC(C4)C2)C3)c1O	4.8	6.1	37.2*	31.1*	10.9	2.8
O=C(Nc1ccc(F)cc1)N1CCn2c(nc3ccccc32)C1	12.5	0.2	3.1	3.5	2.5	-4.8
COc1ccc(-c2[nH]c(-c3ccc(SC)cc3)nc2SCC(=O)Nc2nccs2)cc1	24.9	70.2*	27.1*	-20.5	7.2	35.5*
CSC1=NSC2=NC(=O)/C(=C/c3coc4ccccc4c3=O)C(=N)N12	7.7	12.5	11.3	24.6	15.7	40.6*	Fam108b inh conf=52.0*;Fam108b inh=0.0
CN(C)c1ccc(NC(=O)c2cccc(C(=O)Nc3ccc(N(C)C)cc3)n2)cc1	7.7	-17.6	-0.7	-4.8	25.9*	21.0*	Fam108b inh conf=32.1*;Fam108b inh=35.0
COc1cc(OC)c(NC(=O)C2CCCO2)cc1Cl (stereo not given)	15.1	6.7	-0.6	-12.2	-7.8	18.2*	Fam108b inh conf=-3.3
CCc1ccc(NC(=O)CSc2nc(O)cc(=O)n2C2CCCC2)cc1	4.0	-15.6	-0.9	-0.2	0.0	-4.6
COc1ccc2cc3cc(C(=O)NCc4ccco4)oc3nc2c1	8.5	-11.6	5.2	1.8	4.3	-2.3
COC(=O)c1ccc(NN=Nc2ccc(C)cc2)cc1	1.9	0.8	4.0	-0.8	3.0	-0.1
O=C(NCC(=O)N(c1ccc(Cl)cc1)C(C(=O)NC1CCCC1)c1ccncc1)c1ccco1 (stereo not given)	2.6	6.7	-0.9	-9.9	2.1	-0.6
O=C(O)CSc1cc(NS(=O)(=O)c2ccc(Cl)cc2)c2ccccc2c1O	52.5*	28.1*	51.3*	35.6*	12.1	27.8*	Fam108b inh conf=18.7*
CN(Cc1cccnc1)C(=O)c1cc(S(=O)(=O)Nc2ccccc2F)ccc1Cl	2.8	/	1.6	-1.0	/	/
Cc1ccccc1-c1nnc(SCC(=O)N(CC(C)C)c2c(N)n(CC(C)C)c(=O)[nH]c2=O)n1C	-1.5	-0.2	6.5	-2.1	-7.9	-0.1
SMILES	PAFAH1B3 FP inh	PME-1 primary	PAFAH1B2 FP inh	PAFAH2 inh	pPAFAH FP inh	Fam108B inh	others
COCCn1c(N)c(C(=O)OCc2ccccc2)c2nc3ccccc3nc21	10.6	-4.4	4.0	4.2	14.1	42.2*	Fam108b inh conf=-2.1
Cc1ccccc1NS(=O)(=O)c1cccc(C(=O)Nc2cccc(C(=O)O)c2)c1	1.4	3.9	4.1	1.5	27.3*	1.8
O=C(Nc1cccc(-c2csc(Nc3ccc(Cl)cc3)n2)c1)c1cccc(C(F)(F)F)c1	5.9	4.2	0.8	-6.0	21.9	26.8*	Fam108b inh conf=-14.3
O=C(CSc1nnc(-c2ccccc2)o1)Nc1ccccc1F	5.5	-1.5	5.0	13.3	2.3	0.8
CC(=O)c1ccc(-c2nnc(CCC(=O)N3CCCC(C(=O)CC(C)C)C3)o2)s1 (stereo not given)	-2.9	-9.6	-0.2	0.8	-3.2	-8.9
Cc1sc2ncnc(SCc3ccc(C(=O)O)cc3)c2c1C	4.3	-0.2	9.6	5.8	-2.3	1.9
COc1cc2cc(C(=O)NN=Cc3ccccc3Cl)[nH]c2cc1OC	/	/	/	/	/	/	Fam108b inh=50.0*
O=C(Nc1cccc(C(F)(F)F)c1)Nc1ccc(N2CCCC2)c(S(=O)(=O)Nc2ccccc2Cl)c1	11.5	20.0	18.3	-17.6	11.9	35.5*	Fam108b inh conf=31.7*;Fam108b inh=95.0*
Cc1cc(OCC(=O)Nc2ccc(N3CCCC3)cc2)cc(C)c1Cl	-0.3	-3.7	-2.3	5.6	26.1*	2.6
COc1ccc(NS(=O)(=O)c2ccc(C)c(C(=O)N(C)CCc3ccc(OC)c(OC)c3)c2)cc1	-2.4	3.8	2.5	3.2	19.4	0.8
Oc1cccc(Nc2nc(O)c(/C=C3\C=Nc4ccccc43)s2)c1	-248.8	28.0*	15.2	-20.8	28.2*	44.5*	Fam108b inh conf=16.0
F[B-](F)(F)c1cnc2ccccc2c1	7.8	/	4.9	-1.5	/	/
Oc1c(Br)cc(Br)cc1/C=N/NC(=S)N[C@H]1CC2C=CC1C2 (stereo not given in full)	20.8	25.6	14.7	56.9*	46.0*	18.4*	Fam108b inh conf=8.3
O=S(=O)(Nc1ccc2cn[nH]c2c1)c1ccc(Cl)s1	4.0	2.1	-0.8	4.6	0.7	-2.1
O=C(COC(=O)c1cc([N+](=O)[O-])ccc1N1CCOCC1)Nc1cc(F)ccc1F	8.9	3.8	-0.1	-0.8	-2.2	0.1
O=C1c2ccccc2C(=O)c2c([N+](=O)[O-])ccc(O)c21	63.5*	28.6*	43.3*	39.9*	26.9*	31.2*	Fam108b inh conf=36.1*;Fam108b inh=30.0
CCN(CC(=O)Nc1ccc2c(c1)OCCO2)S(=O)(=O)c1ccccc1	-3.1	-1.7	-2.6	0.9	-3.2	1.3
COc1ccc2ccccc2c1C(O)c1nccn1C (stereo not given)	39.0*	28.9*	32.1*	44.5*	7.0	25.6*	Fam108b inh conf=55.5*;Fam108b inh=0.0
Cc1ccc(C(=O)NC(=S)Nc2ccc3c(c2)OCCO3)c(C)c1	-5.8	4.7	-0.4	0.8	8.6	26.4*	Fam108b inh conf=-3.7
COc1ccc(-c2cc(-c3ccc(OC)c(OC)c3)n[nH]2)c(O)c1	2.5	11.0	4.7	4.2	24.6*	19.6*	Fam108b inh conf=6.3
C[N+](C)(C)c1ccc(/C=N/Nc2nc(Cl)c(C#N)c(Cl)c2Cl)cc1	9.0	19.3	1.1	3.7	19.1	2.5
C[C@@H]1CN([C@H](C)CO)C(=O)c2cc(NC(=O)Nc3ccc(C(F)(F)F)cc3)ccc2O[C@H]1CN(C)C(=O)Nc1ccc(F)cc1	-65.8	/	-32.4	-104.3	/	/
